From PubChem
AHR act = activates the human aryl hydrocarbon receptor. P35869. AHR-responsive luciferase reporter cells, luminescence. activation, % at 5 µM. 320,000 compounds, 2.5% hits. AID 2796; in the data active = activation above about 47%;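 note: 0% = vehicle wells and 100% = reference agonist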
DAX1 inh-1 = inhibits human nuclear receptor DAX1; P51843; inhibition, % at 6.75 µM; 340,000 compounds, 0.99% hits; AID 504766; HEK293 Gal4-DAX1 luciferase reporter, luminescence;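 active = inhibition above the mean over all tested compounds plus 3 SD, cut at about 4.2% in these data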;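 note: 0% = DAX1-transfected cells with DMSO and 100% = empty-vector control cells with DMSO; inhibition shows as a rise in luminescence from relieved DAX1 repression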
hgDAF-12 ag = hgDAF-12 agonism, primary luciferase screen. activation, % at 6.8 µM. 370,000 compounds, 1.8% hits. HEK293 GAL4-hgDAF12 UAS-luciferase reporter, agonist luminescence; normalized to butyrate control;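 active = activation above a cutoff set at the mean of all screened compounds plus 3 SD, cut at about 10% in these data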;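 note: 0% = DMSO wells and 100% = sodium butyrate wells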
ssDAF12 agonist = activates DAF-12 receptor from parasite S. stercoralis | activation, % at 6.8 µM | 370,000 compounds, 1% hits | AID 652126 | HEK293 ssDAF-12/GRIP1 lit1-tk-luc reporter, luminescence; % of 3 µM dafachronic acid response;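 active = activation above the mean over all tested compounds plus 3 SD, cut at about 0.9% in these data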;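 note: 0% = DMSO-only wells and 100% = 3 µM delta7-dafachronic acid wells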
hcDAF-12 act = activates DAF-12 receptor from parasite H. contortus. AID 652067. HEK293 hcDAF-12 lit1-tk-luc reporter, luminescence; 0% DMSO, 100% Δ7-dafachronic acid. 370,000 compounds, 1.4% hits. activation, % at 6.8 µM;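 active = activation above the mean of all tested compounds plus 3 SD, cut at about 5.5% in these data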;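 note: 100% = response to 3 µM Δ7-dafachronic acid high control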
DAX1 inh-2 = inhibitors of DAX1 repression of SF-1 activated StAR promoter | HEK293T StAR-luciferase reporter, SF-1/DAX-1 repression relief | inhibition, % at 6.8 µM | 370,000 compounds, 1.1% hits;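 active = inhibition above the mean over all tested compounds plus 3 SD, cut at about 3.6% in these data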;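 note: 0% = DAX-1 cells with DMSO and 100% = cells lacking DAX-1 with DMSO; higher inhibition means more luminescence from relief of DAX-1 repression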
DAX1 inh confirm = NR0B1 (human) inhibition, confirmation; shares compounds with DAX1 inh-2; HEK293T StAR-promoter luciferase reporter, SF-1/DAX-1 repression; inhibition, % at 6.8 µM; 2,400 compounds, 87% hits; AID 652134;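 active = inhibition above the average of every tested compound plus 3 SD, cut at about 3.8% in these data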;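 note: 0% = DAX-1 cells with DMSO and 100% = no DAX-1 control cells with DMSO; active compounds raise luminescence by relieving repression of the StAR reporter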
SF1 AF2mut Luc = counter-screen for DAX1 inhibitors: nonselective inhibitors with SF-1 AF2 mutant; shares compounds with DAX1 inh-2; HEK293 StAR-luciferase, luminescence; inhibition, % at 6.8 µM; 2,400 compounds, 78% hits;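 active = inhibition above the mean of all tested compounds plus 3 SD, cut at about 3% in these data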;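 note: 0% = DAX-1 transfected cells with DMSO and 100% = cells without DAX-1 with DMSO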
LXRb hcDAF ctr = activates human LXR-beta, counter-screen for hcDAF-12 agonists; AID 743027; activation, % at 6.8 µM; shares compounds with hcDAF-12 act; HEK293 Gal4-LXR tk-luc reporter, luminescence, 24 h; normalized: DMSO 0%, positive control 100%; 3,400 tested, under 10 active;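 active = mean percent activation of the reporter above a cutoff set as the average over tested compounds plus their standard deviation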
Target sequence (P55055 whole entry, looked up, the tested form may be a part): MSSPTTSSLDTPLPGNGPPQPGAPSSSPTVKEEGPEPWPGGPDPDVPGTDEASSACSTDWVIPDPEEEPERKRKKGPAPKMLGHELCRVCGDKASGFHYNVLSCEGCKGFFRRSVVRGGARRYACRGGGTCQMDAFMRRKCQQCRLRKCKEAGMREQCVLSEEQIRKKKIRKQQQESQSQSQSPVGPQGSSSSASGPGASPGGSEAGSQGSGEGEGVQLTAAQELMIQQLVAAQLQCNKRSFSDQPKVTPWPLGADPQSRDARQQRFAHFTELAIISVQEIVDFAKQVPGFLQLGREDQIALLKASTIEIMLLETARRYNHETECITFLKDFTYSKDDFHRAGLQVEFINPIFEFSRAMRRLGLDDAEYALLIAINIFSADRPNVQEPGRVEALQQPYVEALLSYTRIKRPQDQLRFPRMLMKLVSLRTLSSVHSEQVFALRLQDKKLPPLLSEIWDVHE
hcDAF12 conf = confirmation of H. contortus DAF-12 agonists; shares compounds with hcDAF-12 act; HEK293 hcDAF-12 lit1-tk-luc reporter, luminescence; % of Δ7-dafachronic acid response; activation, % at 6.8 µM; 3,400 compounds, 61% hits;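 active = mean activation across triplicate tests above the threshold derived from the earlier primary screen, cut at about 5.5% in these data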;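 note: 0% = DMSO only wells and 100% = 3 µM Δ7-dafachronic acid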
hgDAF12 ag = hgDAF-12 agonism, confirmation assay; shares compounds with hgDAF-12 ag; HEK293 GAL4-hgDAF12 luciferase reporter, agonist mode; percent of butyrate response; activation, % at 6.8 µM; 3,300 compounds, 80% hits;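 active = mean activation over triplicate wells above the hit cutoff derived from the earlier primary screen, cut at about 11% in these data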;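 note: 0% = DMSO low control and 100% = 2 mM sodium butyrate high control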
LXRb DAF12 ctr = LXR-beta agonism as DAF-12 counter-screen; AID 743051; HEK293 Gal4-LXR luciferase reporter, 24 h; shares compounds with hgDAF-12 ag; activation, % at 6.8 µM; 3,300 tested, under 10 active;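 active = mean activation of the triplicate above a set limit carried over from the primary screen, none filed active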
* hit, by the source's call. Compounds with a hit are over-represented: about 5.7% of the library has one in this group of screens.

COc1ccc([C@H]2Cc3cc(O)cc(O)c3C(=O)O2)cc1O was read as AHR act 25, DAX1 inh-1 4, hgDAF-12 ag 18*, ssDAF12 agonist 2.3*, hcDAF-12 act 14*, DAX1 inh-2 5.2*, DAX1 inh confirm 20*, SF1 AF2mut Luc 13*, LXRb hcDAF ctr 2, hcDAF12 conf 11*, hgDAF12 ag 25* and LXRb DAF12 ctr 1.
Screening COc1ccc(S(=O)(=O)Nc2ccccc2C(=O)NC2CC2)cc1NC(C)=O returned AHR act 0, DAX1 inh-1 0, hgDAF-12 ag -1, ssDAF12 agonist -1, hcDAF-12 act -2 and DAX1 inh-2 1.
Screening O=C(O)c1ccccc1C(=O)Nc1cc(-c2ccccc2)[nH]n1 returned AHR act 1, DAX1 inh-1 -1, hgDAF-12 ag -1, ssDAF12 agonist -1, hcDAF-12 act -1 and DAX1 inh-2 0.
Screening COc1ccc2c(c1)CCC/C2=N\NC(=O)c1ccoc1C returned AHR act 1, DAX1 inh-1 3, hgDAF-12 ag 25*, ssDAF12 agonist 1.2*, hcDAF-12 act 7.6*, DAX1 inh-2 4.6*, DAX1 inh confirm 5.0*, SF1 AF2mut Luc 1, LXRb hcDAF ctr 0, hcDAF12 conf 0, hgDAF12 ag 5 and LXRb DAF12 ctr 0.
Screening COc1ccc(-c2cc3nnc(-c4ccccc4)nc3s2)cc1 returned AHR act 3, DAX1 inh-1 2, hgDAF-12 ag 2, ssDAF12 agonist -1, hcDAF-12 act 0 and DAX1 inh-2 0.
Cc1nn(-c2ccccc2)c(Cl)c1/C=N/Nc1ccc(Cl)c(C(=O)O)c1 was read as AHR act -6, DAX1 inh-1 -5, hgDAF-12 ag 24*, ssDAF12 agonist 1.2*, hcDAF-12 act 9.9*, DAX1 inh-2 7.5*, DAX1 inh confirm 16*, SF1 AF2mut Luc 7.9*, LXRb hcDAF ctr 2, hcDAF12 conf 11*, hgDAF12 ag 27* and LXRb DAF12 ctr 2.
O=C(CCl)Nc1ccc(N=Nc2ccccc2)cc1 was read as DAX1 inh-1 2, hgDAF-12 ag 5, ssDAF12 agonist 0, hcDAF-12 act 3 and DAX1 inh-2 -1.
CCCCCCOC(=O)C(C#N)c1nc2ccccc2nc1N1CCCCC1 (configuration not stated) was read as AHR act 0, DAX1 inh-1 2, hgDAF-12 ag 2, ssDAF12 agonist -2, hcDAF-12 act 0 and DAX1 inh-2 -1.
Screening C/C(=N\NC(=O)c1ccccc1F)c1cccc(NC(=O)c2ccc(C)cc2)c1 returned AHR act 4, DAX1 inh-1 0, hgDAF-12 ag 13*, ssDAF12 agonist -1, hcDAF-12 act 1, DAX1 inh-2 5.0*, DAX1 inh confirm 0, SF1 AF2mut Luc 1, hgDAF12 ag 7 and LXRb DAF12 ctr 0.
